Results: PubChem BioAssay (NCI)
The panel holds about 83,000 compounds, 20% with a hit somewhere; the sample as a whole holds those more often.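 Plates (96-well) were seeded with cells, treated with compound at one concentration, and incubated for 48 hours before percent growth was determined.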 Active and inactive are the calls of the source. How the source made its calls: active means growth percent below 10; inactive means the rest.

Experiments:
Assay in all cases: NCI-60 one-dose screen, 48 h (100 = growth as untreated, 0 = no growth, -100 = all killed)
Conditions in all cases: 10 µM unless noted
SK-MEL-2 melanoma = system: SK-MEL-2 melanoma
EKVX NSCLC = system: EKVX NSCLC
SN12C renal = system: SN12C renal
UO-31 renal = system: UO-31 renal
TK-10 renal = system: TK-10 renal
ACHN renal = system: ACHN renal
CAKI-1 renal = system: CAKI-1 renal
A498 renal = system: A498 renal
CCRF-CEM leukemia = system: CCRF-CEM leukemia
MOLT-4 leukemia = system: MOLT-4 leukemia
SR leukemia = system: SR leukemia
OVCAR-8 ovarian = system: OVCAR-8 ovarian
OVCAR-5 ovarian = system: OVCAR-5 ovarian
OVCAR-4 ovarian = system: OVCAR-4 ovarian
SK-OV-3 ovarian = system: SK-OV-3 ovarian
IGROV1 ovarian = system: IGROV1 ovarian
OVCAR-3 ovarian = system: OVCAR-3 ovarian
HS 578T breast = system: HS 578T breast
NCI/ADR-RES ovarian = system: NCI/ADR-RES ovarian

Measured: growth

CCCCCCn1c(-c2ccc(C(=O)O/N=C(\N)c3ccc4ccccc4c3)cc2)nc(-c2ccccc2)c1-c1ccccc1
active: UO-31 renal -85.4% | ACHN renal 0.0407% | SR leukemia -37.7% | IGROV1 ovarian -48.3% | NCI/ADR-RES ovarian 3.92%
inactive: SK-MEL-2 melanoma 88.6% | EKVX NSCLC 18% | SN12C renal 45.6% | TK-10 renal 47.4% | CAKI-1 renal 33.9% | A498 renal 51.4% | CCRF-CEM leukemia 18.5% | MOLT-4 leukemia 41.2% | OVCAR-8 ovarian 64.6% | OVCAR-5 ovarian 71.6% | OVCAR-4 ovarian 56.8% | SK-OV-3 ovarian 91% | OVCAR-3 ovarian 74.8% | HS 578T breast 46.8%

CC([C@H]1CCC2C3CCC4C[C@@H](NC=O)CC[C@]4(C)C3CC[C@@]21C)N(C)C (some centres undefined)
active: SK-MEL-2 melanoma -7.03% | UO-31 renal 0.264% | ACHN renal 6.15% | CAKI-1 renal -10.1% | CCRF-CEM leukemia -21.6% | MOLT-4 leukemia -49.9% | SR leukemia -38.7% | OVCAR-4 ovarian -18.6% | OVCAR-3 ovarian -34.3% | HS 578T breast -2.92%
inactive: EKVX NSCLC 29% | SN12C renal 19.9% | TK-10 renal 49.1% | A498 renal 29.1% | OVCAR-8 ovarian 41.1% | OVCAR-5 ovarian 67.8% | SK-OV-3 ovarian 42.5% | IGROV1 ovarian 25.6% | NCI/ADR-RES ovarian 27.1%

COc1ccc(NC2=C(Br)C(=O)C(C)=C(C)C2=O)cc1
active: CCRF-CEM leukemia -13.8% | MOLT-4 leukemia -9.34% | SR leukemia 2.06% | OVCAR-8 ovarian -29.7% | OVCAR-4 ovarian -99.6%
inactive: SK-MEL-2 melanoma 92.4% | EKVX NSCLC 83.5% | SN12C renal 79.6% | UO-31 renal 74% | TK-10 renal 172% | ACHN renal 85.6% | CAKI-1 renal 94.9% | A498 renal 93.5% | OVCAR-5 ovarian 102% | SK-OV-3 ovarian 69.4% | IGROV1 ovarian 41.3% | OVCAR-3 ovarian 60.3% | HS 578T breast 96.9% | NCI/ADR-RES ovarian 80.6%

O=c1c2cccc(F)c2sc2c(NCCCNCCO)nc3ccccc3c12
active: CAKI-1 renal 3.45% | MOLT-4 leukemia -6.18% | SR leukemia -16.6%
inactive: SK-MEL-2 melanoma 89.8% | EKVX NSCLC 55.4% | SN12C renal 43.5% | UO-31 renal 19% | TK-10 renal 48.6% | ACHN renal 15.3% | A498 renal 40.9% | CCRF-CEM leukemia 22.7% | OVCAR-8 ovarian 32% | OVCAR-5 ovarian 61.8% | OVCAR-4 ovarian 34.9% | SK-OV-3 ovarian 56.2% | IGROV1 ovarian 24.2% | OVCAR-3 ovarian 30.1% | HS 578T breast 37.8% | NCI/ADR-RES ovarian 31.5%

Cc1cccc(NC2=C(Cl)C(=O)c3nc(C)ccc3C2=O)c1
inactive: EKVX NSCLC 75.7% | TK-10 renal 123% | A498 renal 42.1% | SK-OV-3 ovarian 74.5% | NCI/ADR-RES ovarian 13.8%
active: SK-MEL-2 melanoma -9.34% | SN12C renal -71.2% | UO-31 renal -93.3% | ACHN renal -98.3% | CAKI-1 renal -33.1% | CCRF-CEM leukemia 3.19% | MOLT-4 leukemia -22.1% | SR leukemia 1.13% | OVCAR-8 ovarian 6.03% | OVCAR-5 ovarian -43% | OVCAR-4 ovarian -97.5% | IGROV1 ovarian -54.1% | OVCAR-3 ovarian -31.8% | HS 578T breast -16.5%

CCOC(=O)c1cnn2c3ccccc3n(S(=O)(=O)c3ccc(OC)cc3)c12
active: A498 renal -3.19% | CCRF-CEM leukemia 9.32% | OVCAR-3 ovarian 0.973% | NCI/ADR-RES ovarian 0.145%
inactive: SK-MEL-2 melanoma 66.7% | EKVX NSCLC 38.4% | SN12C renal 22.2% | UO-31 renal 46.7% | TK-10 renal 79.7% | ACHN renal 35.4% | CAKI-1 renal 42.3% | MOLT-4 leukemia 16.5% | SR leukemia 14% | OVCAR-8 ovarian 27.5% | OVCAR-5 ovarian 42.5% | OVCAR-4 ovarian 71.4% | SK-OV-3 ovarian 48.2% | IGROV1 ovarian 28.6% | HS 578T breast 37.3%

COc1cc(/C=C/c2ccccc2)cc(OC)c1
inactive: SK-MEL-2 melanoma 93.7% | EKVX NSCLC 78.9% | SN12C renal 100% | UO-31 renal 80.1% | TK-10 renal 95.9% | ACHN renal 96.6% | CAKI-1 renal 81.3% | A498 renal 88.7% | CCRF-CEM leukemia 108% | MOLT-4 leukemia 89.3% | SR leukemia 86.7% | OVCAR-8 ovarian 97.7% | OVCAR-5 ovarian 95.6% | OVCAR-4 ovarian 105% | SK-OV-3 ovarian 106% | IGROV1 ovarian 84.6% | OVCAR-3 ovarian 105% | HS 578T breast 104% | NCI/ADR-RES ovarian 99.6%

COc1ccc(C2C(C#N)=C(N)Oc3c2sc2c(C)cccc32)cc1 (centres undefined)
active: CAKI-1 renal 3.44% | A498 renal -5.44% | CCRF-CEM leukemia 8% | OVCAR-3 ovarian 4.88% | NCI/ADR-RES ovarian 4.33%
inactive: SK-MEL-2 melanoma 48.2% | EKVX NSCLC 42.3% | SN12C renal 23.9% | UO-31 renal 33.9% | TK-10 renal 63.8% | ACHN renal 28.3% | MOLT-4 leukemia 12.9% | SR leukemia 15.4% | OVCAR-8 ovarian 22.6% | OVCAR-5 ovarian 23.5% | OVCAR-4 ovarian 50.1% | SK-OV-3 ovarian 67.4% | IGROV1 ovarian 23.3% | HS 578T breast 18.6%

COc1cc(C2CC(c3ccc(N(C)C)cc3)=NN2C(C)=O)cc(OC)c1OC (centres undefined)
inactive: SK-MEL-2 melanoma 37.1% | EKVX NSCLC 44.3% | SN12C renal 37.7% | UO-31 renal 45.7% | TK-10 renal 63.4% | ACHN renal 44.9% | CAKI-1 renal 27% | CCRF-CEM leukemia 11.8% | MOLT-4 leukemia 11.6% | OVCAR-8 ovarian 38.9% | OVCAR-5 ovarian 54.5% | OVCAR-4 ovarian 51.5% | SK-OV-3 ovarian 24.9% | IGROV1 ovarian 30.4%
active: A498 renal -1.88% | SR leukemia -17.2% | OVCAR-3 ovarian -38.2% | HS 578T breast 0.792% | NCI/ADR-RES ovarian -24.4%

O=c1c2cc(F)ccc2sc2c(NCCO)nc3ccccc3c12
inactive: SK-MEL-2 melanoma 102% | EKVX NSCLC 83.3% | SN12C renal 98.4% | UO-31 renal 77.8% | TK-10 renal 114% | ACHN renal 103% | CAKI-1 renal 90.8% | A498 renal 80.6% | CCRF-CEM leukemia 105% | MOLT-4 leukemia 104% | SR leukemia 88.9% | OVCAR-8 ovarian 97.1% | OVCAR-5 ovarian 108% | OVCAR-4 ovarian 111% | SK-OV-3 ovarian 109% | IGROV1 ovarian 104% | OVCAR-3 ovarian 121% | HS 578T breast 110% | NCI/ADR-RES ovarian 103%

Cc1ccc(-c2nc(N3CCN(C(=O)Nc4ccc(Cl)c(C(F)(F)F)c4)CC3)c3ccccc3n2)cc1
inactive: SK-MEL-2 melanoma 96.5% | EKVX NSCLC 79.4% | SN12C renal 74.8% | UO-31 renal 53.6% | TK-10 renal 93.7% | ACHN renal 71.5% | CAKI-1 renal 53.6% | A498 renal 45.9% | CCRF-CEM leukemia 65.8% | MOLT-4 leukemia 49.2% | SR leukemia 75% | OVCAR-8 ovarian 73.6% | OVCAR-5 ovarian 86.9% | OVCAR-4 ovarian 77.8% | SK-OV-3 ovarian 81.7% | IGROV1 ovarian 78.2% | OVCAR-3 ovarian 74.8% | HS 578T breast 82.2% | NCI/ADR-RES ovarian 69.1%

Cc1cccc2c(=O)c3c(sc12)c(NCc1ccccc1)nc1ccccc13
inactive: SK-MEL-2 melanoma 101% | EKVX NSCLC 89.7% | SN12C renal 93.6% | UO-31 renal 66.5% | TK-10 renal 105% | ACHN renal 90.9% | CAKI-1 renal 76.4% | A498 renal 72.4% | CCRF-CEM leukemia 100% | MOLT-4 leukemia 92.1% | SR leukemia 74.4% | OVCAR-8 ovarian 100% | OVCAR-5 ovarian 75.6% | OVCAR-4 ovarian 87.6% | SK-OV-3 ovarian 88.7% | IGROV1 ovarian 74.3% | OVCAR-3 ovarian 106% | HS 578T breast 98.7% | NCI/ADR-RES ovarian 97.2%

COc1cc2cc(Oc3ccc(NC(=O)Nc4ccc(Cl)c(Cl)c4)cc3)c(C)nc2cc1OCCN1CCOCC1
inactive: SK-MEL-2 melanoma 107% | EKVX NSCLC 66.4% | SN12C renal 91.5% | UO-31 renal 83.9% | TK-10 renal 124% | ACHN renal 93.4% | CAKI-1 renal 87.5% | A498 renal 72.8% | CCRF-CEM leukemia 65% | MOLT-4 leukemia 62.7% | OVCAR-8 ovarian 91.1% | OVCAR-5 ovarian 127% | OVCAR-4 ovarian 85% | SK-OV-3 ovarian 111% | IGROV1 ovarian 97.8% | OVCAR-3 ovarian 106% | HS 578T breast 102% | NCI/ADR-RES ovarian 91.4%
active: SR leukemia 5.6%

O=C(Nc1ccc(Br)cc1F)c1cc(Br)ccc1O
inactive: TK-10 renal 15.3% | CCRF-CEM leukemia 20.9% | OVCAR-8 ovarian 11.6% | OVCAR-5 ovarian 25.3% | OVCAR-4 ovarian 22.4% | SK-OV-3 ovarian 12% | IGROV1 ovarian 15.3%
active: SK-MEL-2 melanoma -25.4% | EKVX NSCLC 9.76% | SN12C renal -10.9% | UO-31 renal -11% | ACHN renal -0.439% | CAKI-1 renal 2.12% | A498 renal -42% | MOLT-4 leukemia 1.26% | SR leukemia 4.87% | OVCAR-3 ovarian 5.37% | HS 578T breast 4.22% | NCI/ADR-RES ovarian 7.36%

COc1ccc(/C=C2\Oc3cc(OCCN4CCC(Cc5ccccc5)CC4)ccc3C2=O)cc1OC
active: SR leukemia -1.05%
inactive: SK-MEL-2 melanoma 104% | EKVX NSCLC 70.4% | SN12C renal 65.6% | UO-31 renal 51.9% | TK-10 renal 95.3% | ACHN renal 96.8% | CAKI-1 renal 74.2% | A498 renal 69.7% | CCRF-CEM leukemia 55.9% | MOLT-4 leukemia 46.7% | OVCAR-8 ovarian 39.1% | OVCAR-5 ovarian 93.4% | OVCAR-4 ovarian 79.3% | SK-OV-3 ovarian 87.8% | IGROV1 ovarian 82.1% | OVCAR-3 ovarian 87% | HS 578T breast 74.6% | NCI/ADR-RES ovarian 70.9%

c1ccc(CO[C@H]2CO[C@H]3[C@@H]2OC[C@@H]3Oc2ccc(Nc3ncnc4ccsc34)cc2)cc1
inactive: SK-MEL-2 melanoma 84% | EKVX NSCLC 62.3% | SN12C renal 69.3% | UO-31 renal 42% | TK-10 renal 99.6% | ACHN renal 72.1% | CAKI-1 renal 74.7% | A498 renal 33.2% | CCRF-CEM leukemia 77.7% | MOLT-4 leukemia 64.5% | SR leukemia 60.6% | OVCAR-8 ovarian 81.6% | OVCAR-5 ovarian 94.9% | OVCAR-4 ovarian 81.8% | SK-OV-3 ovarian 95.8% | IGROV1 ovarian 70.3% | OVCAR-3 ovarian 93.7% | HS 578T breast 90.5% | NCI/ADR-RES ovarian 73.3%
